Most compounds without a hit are left out; they make up all but 12% or so of the library.
HP1b chromo inh = inhibitors of HP1-beta chromodomain binding to methylated histone tails; P83916; AlphaScreen HP1-beta / biotin-H3K9me3 peptide binding; Potency, µM (titrated, usually from 114 µM), for the others: at the highest dose activity change, negative = inhibition, hits mostly inhibitors; hit rate 0.56% among 390,000; note: potency is the fitted concentration of half-maximal effect; nearly all actives have a fitted effect of over 70% in size
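HP1-beta protein (50 nM final) preincubated 30 min at room temperature with biotinylated H3(1-18)K9me3 peptide (50 nM) in PBS pH 7.4, 0.01% Tween-20, then compound added for 30 min. AlphaScreen streptavidin donor/nickel chelate acceptor beads (10 ug/mL final), 30 min dark, luminescence read.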
PLK1 PBD inh = inhibitors of human PLK1 polo-box domain binding. P53350. Potency, µM, inactives show max response, negative = inhibition, usual class: inhibitors. AID 720504. Plk1 PBD binding of FITC phosphopeptide, fluorescence polarization. hit rate 2.8% among 360,000; note: potency is the fitted concentration of half-maximal effect; series mostly up to about 57 µM; % is set by controls: 0 for no effect and ±100 for the full control effect; nearly all actives have a fitted effect of over 65% in size
Target sequence (P53350 whole entry, looked up, the tested form may be a part): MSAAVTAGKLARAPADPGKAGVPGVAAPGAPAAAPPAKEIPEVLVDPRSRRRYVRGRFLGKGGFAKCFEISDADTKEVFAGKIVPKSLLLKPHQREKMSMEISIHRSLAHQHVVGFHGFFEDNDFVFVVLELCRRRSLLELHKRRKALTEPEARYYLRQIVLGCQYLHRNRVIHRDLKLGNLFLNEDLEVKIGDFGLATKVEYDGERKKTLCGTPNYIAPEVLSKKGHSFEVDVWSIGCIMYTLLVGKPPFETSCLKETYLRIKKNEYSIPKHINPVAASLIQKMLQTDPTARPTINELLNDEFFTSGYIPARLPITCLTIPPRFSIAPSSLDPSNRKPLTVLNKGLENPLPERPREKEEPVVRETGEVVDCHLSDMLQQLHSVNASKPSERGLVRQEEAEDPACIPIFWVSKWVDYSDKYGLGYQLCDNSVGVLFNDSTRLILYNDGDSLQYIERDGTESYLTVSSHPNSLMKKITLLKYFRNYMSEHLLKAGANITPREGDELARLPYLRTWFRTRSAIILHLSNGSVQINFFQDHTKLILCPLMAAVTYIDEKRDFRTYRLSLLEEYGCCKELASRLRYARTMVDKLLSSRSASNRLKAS
G9a inh = G9a (human) methyltransferase inhibition; Q96KQ7; G9a H3K9 monomethylation, AlphaScreen, 2 h; Potency, µM (highest dose often 102 µM), without a hit: at the top dose activity, negative = inhibition, most hits filed as inhibitors; hit rate 8.8% among 350,000; AID 504332; note: potency is the fitted concentration of half-maximal effect; % is set by controls: 0 for no effect and ±100 for the full control effect; nearly all actives have a fitted effect of over 75% in size
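Compounds were preincubated with 20 nM G9a for 15 min, after which biotinylated H3K9 peptide (500 nM) and SAM (20 uM) started a 2 h room-temperature reaction. Monomethylated product was quantified by antibody-based AlphaScreen chemiluminescence.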
JMJD2A Tudor inh = blocks the human JMJD2A Tudor domain. hit rate 4.4% among 390,000. AID 504339. AlphaScreen JMJD2A-Tudor / H3K4me3 peptide binding. Potency, µM (titrated, usually from 114 µM), for inactives: top-dose activity change, negative = inhibition, hits mostly inhibitors. O75164; note: potency is the fitted concentration of half-maximal effect; % is set by controls: 0 for no effect and ±100 for the full control effect; nearly all actives have a fitted effect of over 50% in size
BAZ2B inh = inhibitors of human BAZ2B bromodomain; Q9UIF8; AlphaScreen BAZ2B-H3K14Ac peptide displacement; Potency, µM (highest dose often 114 µM), without a hit: at the top dose activity change, negative = inhibition, hits mostly inhibitors; hit rate 4.4% among 360,000; AID 504333; note: potency is the fitted concentration of half-maximal effect; % is set by controls: 0 for no effect and ±100 for the full control effect; nearly all actives have a fitted effect of over 60% in size
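BAZ2B (50 nM) with biotin-H3(5-23)K14Ac peptide (50 nM) in PBS pH 7.4, 0.01% Tween-20, preformed 30 min, then compound 30 min at room temperature; top concentration 110uM. AlphaScreen streptavidin donor/nickel chelate acceptor beads (10 ug/mL final), 20 min dark, signal read.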
PI5P4K alpha inh = PI5P4K alpha (human) kinase inhibition | PI5P4Kalpha enzyme, ADP-Glo luminescence, 60 min; active compounds read low | hit rate 1.2% among 330,000 | max response, %; active = max response of -50% or lower; inconclusive = between -30% and -50%; inactive = -30% or higher; note: value at the top dose of about 77 µM; % is set by controls: 0 for no effect and ±100 for the full control effect
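Quantitative HTS of the MLSMR library against PI5P4Kalpha with substrate. ATP added last at 5 microM final; room temperature, 60 minutes. Remaining ATP depleted, ADP converted and read as luminescence.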
* marks the source's active call; other numbers are inactive results; ? = inconclusive; . = not tested or not shown; ! = not confirmed by another sample; [ ] = remark or other dose. Unless noted, calls come from the whole dose curve; as a rule, active = well fitted curve in the direction sought with a large enough effect; inconclusive = small, poorly fitted or top-dose-only effect, or another doubt; inactive = no such curve, though single readings can be large; an effect the other way counts as inactive or inconclusive.

SMILES | HP1b chromo inh | PLK1 PBD inh | G9a inh | JMJD2A Tudor inh | BAZ2B inh | PI5P4K alpha inh
COc1ccc(-c2cc(C(F)(F)F)nc(SCCC(=O)Nc3ccc(OC)c(OC)c3)n2)cc1 | 17% | . | 4%[59 µM] | -10% | -6% | .
Cc1cccc(CN2CCc3c([nH]c4ccccc34)C2)c1 | 45µM* | -14% | 45µM* | 20µM* | 50µM* | 2
CN1C[C@@H]2C[C@@H](C3=Cc4cc(Cl)ccc4OC3)N3CCC[C@@]23C1=O | -14% | -21% | . | -4% | -6% | 1
CC(C)C(NC(=O)c1ccco1)C(=O)NC1CCCCCC1 (centres undefined) | 38% | -3% | 79µM* | -10% | -2% | 1
CN1CCN(CC(O)COc2ccc(Cl)cc2)CC1 (centres undefined) | 5% | -4% | 56µM* | -13% | -7% | -3
COc1ccccc1N1CCN(C(=O)C2CCN(S(=O)(=O)c3cccs3)CC2)CC1 | 10% | . | 14%[59 µM] | -20% | 0% | .
C#CCOCCOCCOCCNc1nc(N2CCN(C(=O)[C@H](CCCCN)n3cc([C@@H](N)CC(N)=O)nn3)CC2)nc(N2CCN(C(=O)[C@H](CCCCN)n3cc([C@@H](N)CC(N)=O)nn3)CC2)n1 | 40% | -29% | . | 79µM* | . | -2
O=S(=O)(c1ccccc1)N1CCC2(CCCN(Cc3ccncc3)C2)CC1 | . | . | -25%[12.7 µM] | . | . | .
CCOc1ccc2nc(N3CCCC(C(=O)Nc4ccc(Br)c(C)c4)C3)sc2c1 (centres undefined) | 5% | . | -4%[59 µM] | -11% | 0% | .
COc1ccc(OC)c(CCNC(=O)C(C)n2c(C)c3cnn(-c4ccccc4)c(=O)c3c2C)c1 (centres undefined) | -10% | . | -1%[59 µM] | -35% | -30% | .
Oc1cccc(/C=N/Nc2cccc3cccnc23)c1 | ? | -6% | 35µM* | ? | ? | 31
COc1cccc(CNC(=O)CCNS(=O)(=O)c2ccc(Br)s2)c1 | 3% | 27µM* | -6%[59 µM] | ? | 4% | 3
Cc1scc2c1N(C(=O)CN1CCN(C)CC1)c1ccccc1NC2=O | 12% | 19% | 35µM*! | -12% | ? | -2
Cc1ccc(-c2c(C)n3c4c(=O)n(C)c(=O)n(C)c4nc3n2-c2cccc(O)c2)cc1 | 22% | . | -40%[59 µM] | -7% | -8% | .
COc1ccc(CN2C(=O)C(CC(=O)NC(c3ccccc3)c3ccccc3)CC(C(=O)N(C(C)C)C(C)C)=C2C)cc1 (centres undefined) | . | -3% | . | . | . | -4
CCn1c(=O)c(C(=O)NCc2ccccc2)c(O)c2ccccc21 | 160% | -11% | . | 88% | 51% | 8
Nc1ccc(C(=O)N2CCCC2)cc1 | 67% | -24% | -1%[59 µM] | -8%[57.1 µM] | -3% | -2
Cc1c(Cl)cnc(NC(=O)COC(=O)c2nn(C)c(=O)c3ccccc23)c1Cl | 14% | -16% | 45µM* | -24% | ? | -25
COc1ccc(NC(=O)CCc2nnc3ccc(N4CCC5(CC4)OCCO5)nn23)cc1 | 42% | -18% | 13% | -7% | -1% | -1
CC(=O)OCc1nc2ccccc2s1 | 9% | -5% | 73%[59 µM] | 1% | 4% | .
O=C(CN1C(=O)CC(c2ccco2)Sc2ccccc21)NCC1CCCO1 (centres undefined) | 5% | -14% | 11µM* | -27% | -1% | .
COc1ccccc1CNS(=O)(=O)c1ccc(-c2cnc(C3CC3)o2)cc1 | 2%[57 µM] | -10% | 7%[59 µM] | -36% | 89µM*! | 2
CON(C)S(=O)(=O)c1cccc(C(=O)Nc2ccc(S(=O)(=O)NC3=NCCCCC3)cc2)c1 | 11% | -8% | 50µM* | -4% | 8% | 4
COc1ccc2[nH]c(C)c(CCNC(=S)Nc3cccc(C)c3)c2c1 | -3% | -3% | 45µM* | ? | 35µM* | 7
CCN(Cc1ccccc1)S(=O)(=O)c1cc(C(=O)Nc2cc(Cl)cc(Cl)c2)ccc1F | 19% | . | 12%[59 µM] | -17% | 2% | .
CCN(C(=O)COC(=O)c1cc2c(s1)CCCCC2)C1CCS(=O)(=O)C1 (centres undefined) | 42% | 2% | 2% | -6% | -14% | -4
Cc1c(C(=O)c2ccccc2)c2ccccn2c1CCc1ccccn1 | 18% | 5% | 40µM* | -35% | 71µM* | 0

High-throughput results as filed in PubChem.
